# Measurements taken from paper PMC5540273 (PLoS ONE, 2017).
# 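Also: kd values determined as follow-up on hits from a single-replicate KINOMEscan panel screen.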
smiles,measurement,setting,value
Fc1cc(Cl)ccc1Nc1ccnc2cc(-c3ccc(CN4CCCCC4)o3)ccc12 [GW560116],Kd,SRC,4.4 µM
O=C1NC(=O)C(N2CCc3ccccc32)=C1c1ccccc1Cl [SB-373598],Kd,SRMS,> 10 µM
same,Kd,TAOK2,> 10 µM
Cc1ccc(C(=O)Nc2ccc(Nc3ccnc4cc(-c5ccccn5)ccc34)cc2O)cc1.Cl [GW440146],Kd,SRMS,0.35 µM
COc1cccc(-c2cc(-c3c[nH]nc3-c3ccccn3)ccn2)c1 [GW680338],Kd,SRPK1,> 10 µM
CS(=O)(=O)c1ccc(-c2nc3n(c2-c2ccncc2)CCC3)cc1 [SKF-105942],Kd,STK16,> 10 µM
COc1cc2ncn(-c3cc(OCC4CCCO4)c(C(N)=O)s3)c2cc1OC (stereo not drawn) [GSK204607],Kd,STK35,3.6 µM
Cl.O=C(Nc1cccc(-c2nn3ncccc3c2-c2ccnc(Nc3cccnc3)n2)c1)c1c(F)cccc1F [GSK312879],Kd,STK36,0.098 µM
Cc1ccccc1-n1cnc2c(N)ncnc21 [SKF-97510],Kd,SYK,> 10 µM
